Test [1] deals with Mitogen-activated protein kinase 3 (Homo sapiens) (UniProt P27361). The following applies: at 1 µM.
Test [2] addresses SRSF protein kinase 3 (Homo sapiens) (UniProt Q9UPE1). The settings on record: at 0.1 µM.
Test [3] shares this target. The following applies: at 1 µM.
For test [4], the target named is Mitogen-activated protein kinase 14 (Homo sapiens) (UniProt Q16539). The following applies: at 0.1 µM.
Test [5] shares this target. The settings on record: at 1 µM.
Test [6] deals with Mitogen-activated protein kinase 11 (Homo sapiens) (UniProt Q15759). The settings on record: at 0.1 µM.
For test [7] the target is unchanged. The following applies: at 1 µM.
Test [8] deals with T1, Mitogen-activated protein kinase 13 (Homo sapiens) (UniProt O15264).
T1 sequence (whole entry): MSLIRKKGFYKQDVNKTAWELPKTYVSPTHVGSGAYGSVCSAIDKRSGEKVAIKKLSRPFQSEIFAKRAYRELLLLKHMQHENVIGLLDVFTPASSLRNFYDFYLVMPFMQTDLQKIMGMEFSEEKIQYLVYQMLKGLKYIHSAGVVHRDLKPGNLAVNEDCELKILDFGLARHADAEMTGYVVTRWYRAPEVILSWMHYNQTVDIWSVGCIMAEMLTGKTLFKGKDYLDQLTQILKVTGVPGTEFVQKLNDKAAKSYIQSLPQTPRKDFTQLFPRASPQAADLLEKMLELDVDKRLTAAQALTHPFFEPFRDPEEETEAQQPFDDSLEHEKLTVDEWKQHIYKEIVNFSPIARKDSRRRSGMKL
The following applies: at 0.1 µM.

The target of test [9] is T1, Mitogen-activated protein kinase 13 (Homo sapiens). The following applies: at 1 µM.
Test [10] addresses T2, Mitogen-activated protein kinase 12 (Homo sapiens) (UniProt P53778).
T2 sequence (whole entry): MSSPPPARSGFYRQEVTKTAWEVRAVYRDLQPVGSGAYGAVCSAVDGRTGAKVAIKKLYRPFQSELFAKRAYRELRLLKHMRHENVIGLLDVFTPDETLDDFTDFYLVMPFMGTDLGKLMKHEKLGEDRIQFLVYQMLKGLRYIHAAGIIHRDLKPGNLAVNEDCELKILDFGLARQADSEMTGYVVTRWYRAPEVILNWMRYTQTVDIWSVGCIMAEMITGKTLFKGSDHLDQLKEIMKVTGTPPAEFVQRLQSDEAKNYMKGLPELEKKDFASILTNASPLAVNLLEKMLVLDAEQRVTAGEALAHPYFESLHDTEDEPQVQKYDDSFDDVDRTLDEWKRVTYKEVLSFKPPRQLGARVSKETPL
The settings on record: at 0.1 µM.

In test [11] the target is T2, Mitogen-activated protein kinase 12 (Homo sapiens). The settings on record: at 1 µM.
Test [12] deals with SRSF protein kinase 1 (Homo sapiens) (UniProt Q96SB4). The following applies: at 0.1 µM.
Test [13] has the same target. The settings on record: at 1 µM.
In test [14] the target is Phosphatidylinositol 4,5-bisphosphate 3-kinase catalytic subunit alpha isoform (Homo sapiens) (UniProt P42336). The settings on record: at 0.1 µM.
For test [15] the target is unchanged. The settings on record: at 1 µM.
In test [16] the target is T3, Phosphatidylinositol 4,5-bisphosphate 3-kinase catalytic subunit delta isoform (Homo sapiens) (UniProt O00329).
T3 sequence (whole entry): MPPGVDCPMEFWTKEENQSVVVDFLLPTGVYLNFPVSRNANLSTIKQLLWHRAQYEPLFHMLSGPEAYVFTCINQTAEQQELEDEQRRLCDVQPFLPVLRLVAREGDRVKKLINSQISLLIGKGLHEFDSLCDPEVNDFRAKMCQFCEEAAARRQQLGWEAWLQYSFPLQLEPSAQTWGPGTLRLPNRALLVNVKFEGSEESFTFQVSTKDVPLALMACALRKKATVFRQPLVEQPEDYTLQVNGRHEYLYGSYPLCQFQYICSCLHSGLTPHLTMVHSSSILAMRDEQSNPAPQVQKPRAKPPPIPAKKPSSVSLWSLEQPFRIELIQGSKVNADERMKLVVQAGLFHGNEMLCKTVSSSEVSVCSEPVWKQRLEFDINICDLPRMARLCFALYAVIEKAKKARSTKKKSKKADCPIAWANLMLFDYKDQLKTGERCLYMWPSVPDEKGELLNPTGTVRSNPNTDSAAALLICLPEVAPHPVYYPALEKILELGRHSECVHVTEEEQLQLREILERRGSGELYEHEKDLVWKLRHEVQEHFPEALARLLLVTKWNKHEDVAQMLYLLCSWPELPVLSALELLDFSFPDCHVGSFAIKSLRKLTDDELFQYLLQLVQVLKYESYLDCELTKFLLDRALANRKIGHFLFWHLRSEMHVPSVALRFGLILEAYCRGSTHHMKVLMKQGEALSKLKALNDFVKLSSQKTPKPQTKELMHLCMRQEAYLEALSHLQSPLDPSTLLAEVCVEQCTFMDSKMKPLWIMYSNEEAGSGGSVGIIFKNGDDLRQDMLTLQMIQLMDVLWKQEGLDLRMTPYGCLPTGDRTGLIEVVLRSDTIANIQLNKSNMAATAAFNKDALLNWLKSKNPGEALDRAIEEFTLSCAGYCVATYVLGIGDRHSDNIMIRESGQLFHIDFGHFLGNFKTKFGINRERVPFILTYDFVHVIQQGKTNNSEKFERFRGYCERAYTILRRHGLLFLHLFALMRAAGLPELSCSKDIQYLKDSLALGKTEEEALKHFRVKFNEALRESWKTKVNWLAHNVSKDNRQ
The settings on record: at 0.1 µM.

Test [17] deals with T3, Phosphatidylinositol 4,5-bisphosphate 3-kinase catalytic subunit delta isoform (Homo sapiens). The following applies: at 1 µM.
Test [18] deals with Phosphatidylinositol 4-kinase beta (Homo sapiens) (UniProt Q9UBF8). The following applies: at 0.1 µM.
The target is the same in test [19]. The settings on record: at 1 µM.
In test [20] the target is Sphingosine kinase 1 (Homo sapiens) (UniProt Q9NYA1). The following applies: at 0.1 µM.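 Also: mean percent inhibition of SPHK1 activity, measured within the GSK PKIS screening panel.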

Data on six molecules can be found in ChEMBL document CHEMBL1961873, “Compounds: GSK PKIS; Assays: Nanosyn kinase panel” (2012).

Chain of Mitogen-activated protein kinase 3 (Homo sapiens) (P27361 whole entry): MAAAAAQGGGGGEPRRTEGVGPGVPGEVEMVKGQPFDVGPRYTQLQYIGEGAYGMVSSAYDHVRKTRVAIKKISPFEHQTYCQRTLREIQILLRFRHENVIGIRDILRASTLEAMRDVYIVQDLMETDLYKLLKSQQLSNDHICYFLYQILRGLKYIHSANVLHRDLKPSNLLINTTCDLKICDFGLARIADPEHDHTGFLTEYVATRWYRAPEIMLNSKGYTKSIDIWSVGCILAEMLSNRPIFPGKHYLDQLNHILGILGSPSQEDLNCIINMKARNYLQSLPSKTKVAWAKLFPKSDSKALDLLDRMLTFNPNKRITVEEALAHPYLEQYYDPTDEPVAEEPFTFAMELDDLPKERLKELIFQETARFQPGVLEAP
Chain of Sphingosine kinase 1 (Homo sapiens) (Q9NYA1 whole entry): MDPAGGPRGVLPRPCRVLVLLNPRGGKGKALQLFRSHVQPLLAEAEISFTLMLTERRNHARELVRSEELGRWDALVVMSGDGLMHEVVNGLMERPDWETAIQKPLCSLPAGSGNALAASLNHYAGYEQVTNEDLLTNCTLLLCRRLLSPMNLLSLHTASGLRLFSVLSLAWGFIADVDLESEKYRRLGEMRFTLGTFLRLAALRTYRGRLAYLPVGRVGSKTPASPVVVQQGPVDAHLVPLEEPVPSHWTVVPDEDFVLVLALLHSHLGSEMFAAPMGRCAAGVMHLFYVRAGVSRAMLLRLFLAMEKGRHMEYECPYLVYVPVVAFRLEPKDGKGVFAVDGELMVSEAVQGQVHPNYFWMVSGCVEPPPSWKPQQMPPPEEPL
Chain of Mitogen-activated protein kinase 14 (Homo sapiens) (Q16539 whole entry): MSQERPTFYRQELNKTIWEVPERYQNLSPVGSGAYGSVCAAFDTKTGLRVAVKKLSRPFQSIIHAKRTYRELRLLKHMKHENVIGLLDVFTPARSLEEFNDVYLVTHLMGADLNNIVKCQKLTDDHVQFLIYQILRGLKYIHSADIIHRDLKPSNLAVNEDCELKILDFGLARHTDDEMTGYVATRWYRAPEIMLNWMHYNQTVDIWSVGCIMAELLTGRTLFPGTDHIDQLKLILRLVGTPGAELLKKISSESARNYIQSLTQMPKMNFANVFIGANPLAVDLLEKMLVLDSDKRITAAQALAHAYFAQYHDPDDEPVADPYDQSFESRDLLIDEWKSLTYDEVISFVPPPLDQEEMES
Chain of Phosphatidylinositol 4,5-bisphosphate 3-kinase catalytic subunit alpha isoform (Homo sapiens) (P42336 whole entry, canonical isoform): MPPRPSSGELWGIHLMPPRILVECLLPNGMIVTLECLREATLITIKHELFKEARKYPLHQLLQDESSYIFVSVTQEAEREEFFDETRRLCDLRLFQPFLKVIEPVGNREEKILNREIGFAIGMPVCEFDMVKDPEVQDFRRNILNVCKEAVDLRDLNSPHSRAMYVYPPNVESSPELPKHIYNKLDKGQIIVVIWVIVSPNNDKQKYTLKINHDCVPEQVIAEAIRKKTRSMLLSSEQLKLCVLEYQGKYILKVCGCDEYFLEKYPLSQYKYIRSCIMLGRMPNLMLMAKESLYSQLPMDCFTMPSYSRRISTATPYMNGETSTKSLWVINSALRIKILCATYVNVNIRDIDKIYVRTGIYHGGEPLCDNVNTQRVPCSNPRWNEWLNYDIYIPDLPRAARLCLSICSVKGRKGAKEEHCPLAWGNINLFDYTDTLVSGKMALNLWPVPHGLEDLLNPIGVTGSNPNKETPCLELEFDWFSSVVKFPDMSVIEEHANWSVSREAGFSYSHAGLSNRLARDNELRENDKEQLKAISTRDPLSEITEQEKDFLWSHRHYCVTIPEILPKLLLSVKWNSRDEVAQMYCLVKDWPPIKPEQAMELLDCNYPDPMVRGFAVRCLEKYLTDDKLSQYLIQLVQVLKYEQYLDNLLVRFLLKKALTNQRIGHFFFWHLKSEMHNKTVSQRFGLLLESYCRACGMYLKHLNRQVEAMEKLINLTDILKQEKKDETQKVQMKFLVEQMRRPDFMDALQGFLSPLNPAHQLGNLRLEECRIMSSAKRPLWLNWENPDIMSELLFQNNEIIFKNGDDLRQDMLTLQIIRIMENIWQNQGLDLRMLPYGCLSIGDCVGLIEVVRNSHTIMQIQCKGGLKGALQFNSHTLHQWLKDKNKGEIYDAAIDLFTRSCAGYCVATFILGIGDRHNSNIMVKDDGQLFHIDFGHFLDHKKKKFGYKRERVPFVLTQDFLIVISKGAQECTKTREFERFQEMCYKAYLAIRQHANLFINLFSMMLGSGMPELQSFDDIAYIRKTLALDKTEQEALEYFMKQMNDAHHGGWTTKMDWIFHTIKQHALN
Chain of SRSF protein kinase 3 (Homo sapiens) (Q9UPE1 whole entry): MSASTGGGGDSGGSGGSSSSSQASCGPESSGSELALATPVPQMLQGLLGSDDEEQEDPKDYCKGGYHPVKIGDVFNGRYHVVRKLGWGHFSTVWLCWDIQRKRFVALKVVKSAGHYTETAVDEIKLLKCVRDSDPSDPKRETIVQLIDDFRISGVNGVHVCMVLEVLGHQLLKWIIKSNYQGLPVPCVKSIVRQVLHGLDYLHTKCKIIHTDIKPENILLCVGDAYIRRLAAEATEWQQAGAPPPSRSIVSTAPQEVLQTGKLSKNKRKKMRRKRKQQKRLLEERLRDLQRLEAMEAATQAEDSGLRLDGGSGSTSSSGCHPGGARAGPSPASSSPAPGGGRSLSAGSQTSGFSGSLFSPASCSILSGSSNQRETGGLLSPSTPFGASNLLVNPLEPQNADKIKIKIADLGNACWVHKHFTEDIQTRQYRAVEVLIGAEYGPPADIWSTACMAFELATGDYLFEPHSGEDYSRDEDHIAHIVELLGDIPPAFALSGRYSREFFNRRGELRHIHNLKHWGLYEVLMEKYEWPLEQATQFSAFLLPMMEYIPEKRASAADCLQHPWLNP
Chain of Mitogen-activated protein kinase 11 (Homo sapiens) (Q15759 whole entry): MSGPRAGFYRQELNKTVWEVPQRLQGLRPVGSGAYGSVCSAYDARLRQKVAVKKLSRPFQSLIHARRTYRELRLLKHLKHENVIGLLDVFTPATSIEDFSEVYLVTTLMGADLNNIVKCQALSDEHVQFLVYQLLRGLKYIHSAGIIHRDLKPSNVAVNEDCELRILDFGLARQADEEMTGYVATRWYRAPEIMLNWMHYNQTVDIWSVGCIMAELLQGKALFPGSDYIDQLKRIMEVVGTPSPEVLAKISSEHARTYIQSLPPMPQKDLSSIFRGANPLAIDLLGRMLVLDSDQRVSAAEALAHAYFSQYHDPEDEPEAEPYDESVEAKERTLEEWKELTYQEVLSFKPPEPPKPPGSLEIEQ
Chain of Phosphatidylinositol 4-kinase beta (Homo sapiens) (Q9UBF8 2-816 limits assumed): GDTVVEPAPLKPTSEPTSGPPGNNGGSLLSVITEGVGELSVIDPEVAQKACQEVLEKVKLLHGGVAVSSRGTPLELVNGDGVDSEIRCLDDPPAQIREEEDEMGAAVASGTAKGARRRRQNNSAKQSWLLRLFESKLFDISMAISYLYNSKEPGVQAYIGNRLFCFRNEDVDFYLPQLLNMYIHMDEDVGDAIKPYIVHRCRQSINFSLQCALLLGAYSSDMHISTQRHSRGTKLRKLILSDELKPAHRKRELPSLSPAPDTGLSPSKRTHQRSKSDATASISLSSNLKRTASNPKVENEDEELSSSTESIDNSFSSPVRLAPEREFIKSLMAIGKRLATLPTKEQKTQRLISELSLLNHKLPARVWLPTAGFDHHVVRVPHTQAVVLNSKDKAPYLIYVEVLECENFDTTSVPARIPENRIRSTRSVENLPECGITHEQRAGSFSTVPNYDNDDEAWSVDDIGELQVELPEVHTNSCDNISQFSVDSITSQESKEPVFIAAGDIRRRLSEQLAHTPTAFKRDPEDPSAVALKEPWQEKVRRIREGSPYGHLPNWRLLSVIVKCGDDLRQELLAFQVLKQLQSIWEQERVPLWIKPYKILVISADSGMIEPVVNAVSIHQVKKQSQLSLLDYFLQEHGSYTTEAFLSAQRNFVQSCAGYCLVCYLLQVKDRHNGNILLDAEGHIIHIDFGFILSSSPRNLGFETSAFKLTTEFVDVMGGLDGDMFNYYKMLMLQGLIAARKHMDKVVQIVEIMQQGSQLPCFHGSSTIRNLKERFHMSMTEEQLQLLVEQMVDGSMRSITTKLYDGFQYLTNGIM
Chain of SRSF protein kinase 1 (Homo sapiens) (Q96SB4 whole entry): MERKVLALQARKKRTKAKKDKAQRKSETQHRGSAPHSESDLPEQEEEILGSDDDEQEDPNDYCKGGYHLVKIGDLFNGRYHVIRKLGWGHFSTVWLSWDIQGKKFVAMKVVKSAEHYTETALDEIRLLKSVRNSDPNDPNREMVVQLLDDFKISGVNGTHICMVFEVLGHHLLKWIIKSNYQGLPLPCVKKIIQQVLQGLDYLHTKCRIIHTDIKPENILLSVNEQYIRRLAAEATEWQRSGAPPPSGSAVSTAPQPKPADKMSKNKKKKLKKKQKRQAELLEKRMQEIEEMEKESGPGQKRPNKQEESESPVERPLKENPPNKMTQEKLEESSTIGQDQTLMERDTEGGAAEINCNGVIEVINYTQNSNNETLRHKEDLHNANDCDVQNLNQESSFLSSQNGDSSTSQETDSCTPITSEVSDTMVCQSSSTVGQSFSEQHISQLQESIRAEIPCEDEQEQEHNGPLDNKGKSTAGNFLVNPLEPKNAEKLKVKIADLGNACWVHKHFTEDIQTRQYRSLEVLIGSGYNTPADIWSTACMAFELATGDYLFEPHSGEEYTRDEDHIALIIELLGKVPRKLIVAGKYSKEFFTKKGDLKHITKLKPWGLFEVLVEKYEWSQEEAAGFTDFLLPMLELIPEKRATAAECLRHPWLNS

For orientation: inhibition means the relative decrease from the control value, in per cent. Consider `COc1cc(N2CCN(C(C)C)CC2)ccc1Nc1nc(Nc2ccc(F)cc2C(N)=O)c2cc[nH]c2n1`, for which the inhibition is 5.68% in test [1]; 4.97% in test [2]; 4.84% in test [3]; 4.36% in test [4]; 8.96% in [5]; 1.51% in [6]. Moreover, the inhibition in [7] was 9.48%; in test [8] it was 0.06%; in test [9] it was 2.28%; in test [10] it was 0.86%; in [11], 2.22%; in test [12] it was -2.51%. Also, the inhibition in [13] was 1.46%; in [14], 0.53%; in [15] it was 0.95%; in [16], -1.34%; in [17], 2.71%; in test [18], 0.5%. Moreover, the inhibition in [19] was -1.98%; in test [20], 0.81%.
Regarding `Nc1nc(-c2cccc(Cl)c2)c(-c2ccc3ncccc3n2)s1`, the inhibition was 2.62% in test [1]; -1.86% in test [2]; 0.63% in [3]; 8.73% in test [4]; 50% in [5]; 5.89% in test [6]. The inhibition in [7] turned out to be 19.1%; in test [8], 3.72%; in test [9], 5.27%; in test [10], 8.76%; in test [11] it was 3.06%; in test [12] it was 0.23%. Besides, the inhibition in test [13] amounted to 2.87%; in test [14], 4.68%; in [15], 8.41%; in test [16], 2.57%; in [17], 6.4%; in test [18], 0.45%. In addition, the inhibition was -3.79% in test [19] and -1.31% in [20].
For `CS(=O)(=O)CCNCc1coc(-c2ccc3ncnc(Nc4ccc(OCc5ccccc5)cc4)c3c2)c1`, the inhibition in test [1] was 4.16%; in [2], 0.59%; in test [3], -0.06%; in test [4], 3.52%; in [5], 5.25%; in test [6], 1.13%. The inhibition in [7] is 5.1%; in test [8] it was 1.6%; in test [9] it was 1.56%; in test [10], 1.93%; in test [11], 3.41%; in test [12], -2.53%. Moreover, the inhibition was -3.45% in test [13]; 2.17% in test [14]; 3.25% in [15]; 0.39% in [16]; 0.49% in test [17]; -2.05% in test [18]. For the same molecule, the inhibition in [19] is -3.75%; in test [20], 4.73%.
On to `CCNC(=O)O[C@H]1CN[C@H](C#Cc2cc3ncnc(Nc4ccc(OCc5cccc(F)c5)c(Cl)c4)c3s2)C1`, for which the inhibition in test [1] turned out to be 1.29%; in [2], 1.52%; in test [3] it was 0.88%; in [4], 1.94%; in test [5], 5.4%; in test [6], 4.81%. The inhibition was -1.11% in test [7]; 1.7% in test [8]; 2.64% in test [9]; -0.39% in test [10]; 0.98% in [11]; -1.03% in test [12]. In addition, the inhibition in [13] was -0.8%; in [14] it was 3.18%; in [15] it was 29%; in test [16] it was 2.96%; in [17], 17.2%; in test [18] it was -1.09%. The inhibition in test [19] was 0.43%; in [20] it was 0.82%.
Take `CCn1c(-c2nonc2N)nc2c(C#CC(C)(C)O)ncc(OC3CCNCC3)c21`: the inhibition in test [1] was 4.59%; in test [2], 2.87%; in test [3], -1.64%; in test [4], 8.8%; in test [5], 11.3%; in test [6], 1.59%. Moreover, the inhibition in test [7] was 7.19%; in test [8], 1.55%; in test [9] it was 2.9%; in [10] it was 2.41%; in test [11] it was 3.11%; in test [12] it was -3.24%. Further, the inhibition in test [13] was -2.54%; in test [14], 2.27%; in test [15], 1.82%; in test [16] it was -0.02%; in test [17], 0.63%; in test [18] it was 4.47%. The inhibition in test [19] is 0.66%; in test [20] it was -1.2%.
`c1ccc(-c2nc3n(c2-c2ccc4c(c2)OCO4)CCC3)nc1`: the inhibition was 2.21% in [1]; -1.69% in test [2]; -1.14% in test [3]; 4.21% in test [4]; 13.4% in test [5]; 0.27% in test [6]. Also, the inhibition in [7] is 2.77%; in [8] it was 1.49%; in [9], 2.52%; in test [10] it was 1.78%; in test [11], 1.88%; in test [12] it was -0.51%. For the same molecule, the inhibition in test [13] was -1.84%; in test [14] it was 5.05%; in test [15] it was 7.23%; in test [16] it was 6.67%; in test [17], 8.16%; in [18], -3.19%. Besides, the inhibition is -2.19% in test [19] and -1.79% in test [20].
